Where “and” joins values, the source holds several entries; their conditions need not be identical. Identical values can stand only once. Values without a mark were called inactive. Records with an inconclusive call do not appear. Calls of active or inactive are those of the source. Calls come from the whole dose curve; as a rule, active = well fitted curve in the direction sought with a large enough effect; inconclusive = small, poorly fitted or top-dose-only effect, or another doubt; inactive = no such curve, though single readings can be large; an effect the other way counts as inactive or inconclusive.

The nature of experiment [1]: P-glycoprotein substrates identified in KB-8-5-11 adenocarcinoma cell line, qHTS therapeutic library screen (AID 1346987). Note: nearly all actives have a fitted effect of over 65% in size. Note: potency is the fitted concentration of half-maximal effect. The procedure, abridged:
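KB-8-5-11: colchicine-selected sub-line of KB-3-1 over-expressing P-gp; assay medium lacked colchicine. 72 h drug exposure at 37 degree C, CellTiter-Glo.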

The nature of experiment [2]: Primary qHTS for inhibitors of nuclear receptor binding SET domain protein 2 (NSD2) in an isogenic RCH-ACV NSD2 p.E1099K mutant (9B) (AID 1645876). Note: nearly all actives have a fitted effect of over 70% in size. Note: potency is the fitted concentration of half-maximal effect.
The target of experiment [3] is Phospholipid hydroperoxide glutathione peroxidase GPX4 (Homo sapiens) (UniProt P36969). Description: Primary qHTS Assay for Inhibitors of Recombinant Selenoprotein Glutathione Peroxidase 4 (GPX4) (AID 1845192). Note: nearly all actives have a fitted effect of over 65% in size. The procedure, abridged:
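GR-coupled assay: recombinant GPX4 preincubated 30 min with compound at room temperature; final 200 nM GPX4, 1 mM GSH, 0.5 mM cumene hydroperoxide, 0.5 mM NADPH, 100 nM GR, 0.01% BSA, pH 7.5 Tris. NADPH fluorescence (340/450 nm) read at 0 and 15 min.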

The target of experiment [4] is Luciferin 4-monooxygenase (Photinus pyralis) (UniProt P08659). The experiment in a line: Primary firefly luciferase (FLuc) qHTS assay for identification of artifact compounds. (AID 1845220). Note: nearly all actives have a fitted effect of over 60% in size. The note with it: outcome: dose series up to 54.1 µM unless noted. A digest of the protocol:
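D-luciferin and ATP (10 uM each, final) in Tris acetate buffer pH 7.6 were incubated with compounds for 15 min at room temperature. The reaction was started with 10 nM Photinus pyralis luciferase and luminescence read after 5 min. Percent inhibition was fitted to a 4-parameter Hill equation.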

Experiment [5] concerns Nanoluciferase (engineered Oplophorus gracilirostris luciferase). Description: Primary Nanoluciferase (NLuc) qHTS assay for identification of artifact compounds. (AID 1845222).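 Note: 0% = DMSO and -100% = no enzyme.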 The procedure, abridged:
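Diluted conditioned medium from NLuc-expressing S16 cells treated with compounds for 15 min at room temperature, then Nano-Glo substrate added; luminescence read after 5 min. Percent inhibition versus no-enzyme and DMSO controls fitted to 4-parameter Hill equation.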

For the next experiment, the system named is CRL-7250. Description: Cytotoxic Profiling of Annotated Libraries Using Quantitative High-Throughput Screening (AID 1296008). For max response: % is set by controls: 0 for no effect and ±100 for the full control effect. Note: nearly all actives have a fitted effect of over 60% in size. Note: potency is the fitted concentration of half-maximal effect. Particulars: Five cell lines viability, CellTiter-Glo ATP luminescence, 48-72 h; max response: stronger effect = lower value. The procedure, abridged:
(§1)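 Cells exposed to compounds for 48 or 72 hr at 37 degrees Celsius. Viability read as ATP-coupled luminescence with CellTiter-Glo after 10 min at room temperature.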

A further experiment has as its system HEK293. The experiment is described as above. The note with it: Five cell lines viability, CellTiter-Glo ATP luminescence, 48-72 h; max response: stronger effect = lower value. The procedure, abridged:
as §1

In a further experiment the test system is HaCat. The experiment is described as above. The note with it: Five cell lines viability, CellTiter-Glo ATP luminescence, 48-72 h; max response: stronger effect = lower value. The procedure, abridged: as §1
For another experiment, the system named is C33A. The experiment in a line: Primary qHTS to identify gynecologic anti-cancer compounds using libraries of approved drugs and bioactive compounds (AID 1345084). Note: nearly all actives have a fitted effect of over 55% in size. Note: potency is the fitted concentration of half-maximal effect. The note with it: Gynecologic cancer cell panel viability, ATPlite luminescence, 48 h; series mostly up to 57.5 µM. The procedure, abridged:
(§2)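 Five-point cytotoxicity, 48 h drug exposure at 37 C, 5% CO2, on cells seeded 16 h beforehand. ATP content read by ATPlite luminescence.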

The subject of the next experiment is JEG-3. Described as above. The note with it: Gynecologic cancer cell panel viability, ATPlite luminescence, 48 h; series mostly up to 57.5 µM. A digest of the protocol:
as §2

Experiment [6] concerns the target Calcium and integrin-binding protein 1 (Homo sapiens) (UniProt Q99828). Description: Primary qHTS for Identification of Calcium Integrin Binding Protein 1 (CIB1) Competitor (AID 1508620).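 Note: GST tagged CIB1 binding a fluorescein labelled alphaIIb integrin peptide tracer; top concentration of the series differs between compounds; % is set by controls: 0 for no effect and ±100 for the full control effect.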 The procedure, abridged:
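Fluorescence polarization competition: GST-tagged CIB1 (1 uM final) preincubated with compound 15 min at room temperature, then FITC-labelled alphaIIb peptide (100 nM final) added. After 15 min at room temperature, polarization read at Ex 480/Em 540.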

A further experiment deals with CAOV3. Description: Primary qHTS to identify gynecologic anti-cancer compounds using libraries of approved drugs and bioactive compounds (AID 1345084). Note: nearly all actives have a fitted effect of over 55% in size. Note: potency is the fitted concentration of half-maximal effect. Particulars: Gynecologic cancer cell panel viability, ATPlite luminescence, 48 h; series mostly up to 57.5 µM. The procedure, abridged:
as §2

Another experiment has as its system CASKI. The experiment is described as above. The note with it: Gynecologic cancer cell panel viability, ATPlite luminescence, 48 h; series mostly up to 57.5 µM. A digest of the protocol: as §2
The subject of a further experiment is Es-2. The description is as above. The note with it: Gynecologic cancer cell panel viability, ATPlite luminescence, 48 h; series mostly up to 57.5 µM. A digest of the protocol:
as §2

A further experiment deals with Hek293T. The description is as above. The note with it: Gynecologic cancer cell panel viability, ATPlite luminescence, 48 h, control line for the selectivity index; series mostly up to 57.5 µM. A digest of the protocol: as §2
The test system of a further experiment is OV90. The experiment is described as above. The note with it: Gynecologic cancer cell panel viability, ATPlite luminescence, 48 h; series mostly up to 57.5 µM. The procedure, abridged:
as §2

For another experiment, the system named is PA-1. Described as above. Particulars: Gynecologic cancer cell panel viability, ATPlite luminescence, 48 h; series mostly up to 57.5 µM. A digest of the protocol:
as §2

The test system of a further experiment is Tov-21-G. Described as above. The note with it: Gynecologic cancer cell panel viability, ATPlite luminescence, 48 h; series mostly up to 57.5 µM. A digest of the protocol: as §2
The subject of the next experiment is Tov112D. The description is as above. Particulars: Gynecologic cancer cell panel viability, ATPlite luminescence, 48 h; series mostly up to 57.5 µM. A digest of the protocol: as §2
The next experiment concerns NIH3T3. Description: Cytotoxic Profiling of Annotated Libraries Using Quantitative High-Throughput Screening (AID 1296008). For max response: % is set by controls: 0 for no effect and ±100 for the full control effect. Note: nearly all actives have a fitted effect of over 60% in size. Note: potency is the fitted concentration of half-maximal effect. Particulars: Five cell lines viability, CellTiter-Glo ATP luminescence, 48-72 h; max response: stronger effect = lower value. A digest of the protocol:
as §1

Phospholipid hydroperoxide glutathione peroxidase GPX4 (Homo sapiens), sequence (P36969 whole entry, looked up): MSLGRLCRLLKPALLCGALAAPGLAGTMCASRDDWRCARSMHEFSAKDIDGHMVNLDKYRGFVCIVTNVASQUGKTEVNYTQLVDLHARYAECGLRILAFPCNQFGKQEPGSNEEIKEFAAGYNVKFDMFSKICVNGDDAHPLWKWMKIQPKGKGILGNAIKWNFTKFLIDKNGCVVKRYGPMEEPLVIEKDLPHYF
Calcium and integrin-binding protein 1 (Homo sapiens), sequence (Q99828 whole entry, looked up): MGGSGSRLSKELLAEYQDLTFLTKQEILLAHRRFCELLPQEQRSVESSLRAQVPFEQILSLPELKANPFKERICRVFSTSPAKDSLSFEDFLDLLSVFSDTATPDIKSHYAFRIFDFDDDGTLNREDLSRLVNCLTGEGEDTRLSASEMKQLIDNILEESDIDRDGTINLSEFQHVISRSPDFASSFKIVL

Regarding `C[C@@H]1C[C@@H](O)[C@]2(O)O[C@@H]3C[C@@]4(C=O)C(CC[C@@H]5C4CC[C@]4(C)[C@@H](C6=CC(=O)OC6)CC[C@]54O)C[C@H]3O[C@@H]2O1` (stereo partly drawn), the Potency in experiment [1] was 63.2 nM (active); in [2] it was 56.3 nM (active); with CRL-7250 it was 35.5 nM (active); in the experiment on HEK293, 44.7 nM (active); in the experiment with HaCat, 252 nM (active). The Potency result (in experiment [3]; in experiment [5]; in the experiment on C33A; in the experiment on JEG-3) was “inactive” in each case. Also, in experiment [4], the outcome was “inactive [at 25.7 µM]”.

For `CCC1=CC2CN3CCc4c([nH]c5ccccc45)[C@@](C(=O)OC)(C2)[C@@H]13`, the Potency result (in [6]; in [5]; with C33A; in the experiment on CAOV3; with CASKI; in the experiment with Es-2) was “inactive” each time. Besides, the Potency entry in the experiment on Hek293T, with JEG-3, in the experiment with OV90, in the experiment with PA-1, in the experiment with Tov-21-G and in the experiment with Tov112D was “inactive” throughout. Besides, the result in experiment [4] was inactive. Moreover, the max response is -21.4% with CRL-7250, -6.65% with HEK293 and -7.15% in the experiment with HaCat.

Regarding `CCc1nn(C)c(C(=O)NCc2ccc(Oc3ccc(C)cc3)cc2)c1Cl`, the Potency in experiment [1] was 25900 nM (active); in experiment [2], 817 nM (active); in the experiment on CRL-7250, 6.5 nM (active); in the experiment on HEK293, 7.3 nM (active); in the experiment on OV90, 631 nM (active). Moreover, the Potency entry (in experiment [6]; in experiment [3]; in [5]; in the experiment with CAOV3; with Es-2; in the experiment with JEG-3) was “inactive” in each case. For the same molecule, the Potency result in the experiment with Tov-21-G and with Tov112D was “inactive” throughout. In addition, the outcome in [4] was inactive. Besides, the max response in the experiment with HaCat was 1.94%.

As for `C=C1[C@@H](C)C2[C@H](Cc3ccccc3)NC(=O)[C@@]23C(/C=C/C[C@H](C)C[C@@](C)(O)/C=C/[C@@H]3OC(C)=O)[C@@H]1O` (stereo partly drawn), the Potency in experiment [1] was 2910 nM (active); in experiment [2], 817 nM (active); in the experiment with CRL-7250, 461 nM (active); with HEK293, 731 nM (active); in the experiment with HaCat, 130 nM (active); in the experiment on PA-1, 3980 nM (active). Besides, the Potency result (in experiment [6]; in experiment [3]; in the experiment on C33A; with CAOV3; in the experiment with Es-2; in the experiment on Hek293T) was “inactive” each time. The call in [4] was inactive.

Consider `CN1C[C@@H]2CN(c3ccc(-c4ccccc4)nn3)C[C@@H]2C1`, for which the Potency result (in experiment [1]; in [6]; in experiment [2]; in [3]; in experiment [5]; in the experiment with C33A) was “inactive” throughout. Further, the Potency result with CAOV3, with Es-2, in the experiment with Hek293T, in the experiment with JEG-3, in the experiment on OV90 and with PA-1 was “inactive” each time. Further, the Potency result in the experiment on Tov-21-G and in the experiment with Tov112D was “inactive” throughout. Besides, the molecule was classed as inactive (in experiment [4]; in the experiment with NIH3T3). The values for the max response in the experiment with CRL-7250, with HEK293 and with HaCat were 2.36%, -5.4% and -2.1%, respectively.

Regarding `C[C@H]1CCC/C=C/C2C[C@H](O)C[C@H]2[C@H](O)/C=C/C(=O)O1` (stereo partly drawn), the Potency in [1] is 184 nM (active); in [2], 163 nM (active) and 332 nM (active); with CRL-7250 it was 51.7 nM (active); in the experiment on HEK293, 580 nM (active); in the experiment with HaCat it was 184 nM (active); with NIH3T3 it was 5170 nM (active). Besides, the Potency is 631 nM (active) with C33A; 316 nM (active) in the experiment with CAOV3; 1000 nM (active) with CASKI; 316 nM (active) in the experiment with Es-2; 891 nM (active) in the experiment on Hek293T; 891 nM (active) in the experiment on JEG-3. The Potency with OV90 was 316 nM (active); in the experiment with PA-1, 316 nM (active); with Tov-21-G it was 1000 nM (active); in the experiment on Tov112D, 891 nM (active). Besides, the Potency result in experiment [6], in experiment [3] and in experiment [5] was “inactive” throughout. In addition, in experiment [4], the molecule was called inactive.
